From PubChem BioAssay (NCATS)
Several values for one entry are separate records, joined by “and”; a condition that tells them apart may be missing. Equal entries are not always repeated. Inconclusive results are not listed. Activity calls are given as the source filed them. Unless noted, the call rests on the fitted dose curve; in most records, active means well fitted curve in the direction sought with a large enough effect; inconclusive means small, poorly fitted or top-dose-only effect, or another doubt; inactive means no such curve, though single readings can be large; an effect the other way counts as inactive or inconclusive.

Assays:
[1] = molecular target: Mitogen-activated protein kinase 10 (Mus musculus) (UniProt Q61831); experiment: JNK3 AlphaScreen Assay (AID 530; active means well fitted curve in either direction with a large enough effect, not every such curve was filed as active;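 further: kinase came from lysate of stimulated human HepG2 cells; signal reports phosphorylation of biotinylated GST-cJun 1-79 at Ser73 with 10 µM ATP; on the % scale 0 is the no-effect control and ±100 the full control effect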)
Procedure, shortened: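 Phosphorylation of biotinylated GST-cJun(1-79) at Ser73 is measured by AlphaScreen proximity luminescence. Enzyme is JNK3 in HepG2 lysates activated with interleukin-1beta and tumor necrosis factor alpha; ATP is 10 uM final.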

[2] = Cell Viability - Renal Proximal Tubule (AID 545);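 further: cells exposed to compound for 40 hours; nearly all actives have a fitted effect of over 40% in size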
Procedure, shortened: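 Cytotoxicity is scored as a concentration-dependent drop in cellular ATP in primary rat renal proximal tubule cells exposed for 40 hr. AC50 derives from Hill modelling.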

[3] = Cellular Toxicity (caspase-3) Jurkat (AID 655); details: Jurkat caspase-3 activation, luminescence; caspase-3 activation: at 92.2 µM (top of the series), DMSO = 0%, tamoxifen = 100%;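 further: cells exposed to compound for 16 h at 37 °C before reading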
Procedure, shortened: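 Caspase 3/7 activation is scored as increased luminescence in Jurkat cells cultured with compound for 16 hours in complete medium. AC50 values come from Hill fits of qHTS concentration-response data normalized to DMSO and 100 uM tamoxifen controls.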

[4] = Cellular Toxicity (caspase-3) Hek293 (AID 664); details: HEK293 caspase-3 activation, DMSO = 0%, 100 µM tamoxifen = 100%; at 92.2 µM (top of the series);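 further: cells exposed to compound for 16 h at 37 °C before readout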
Procedure, shortened: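 Concentration-response qHTS: caspase 3/7 activation measured by luminescent aminoluciferin substrate cleavage after 16 h compound exposure of Hek 293 cells. AC50 from Hill equation, with DMSO as basal and 100 uM tamoxifen as 100%.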

[5] = Cell Viability - LYMP2-003 (AID 965);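 further: cells exposed to compounds for 24 h before reading; 0% = DMSO only and full effect = 92 µM tetraoctylammonium bromide; nearly all actives have a fitted effect of over 50% in size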
Procedure, shortened: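 Acute cytotoxicity is scored as a concentration-dependent drop in intracellular ATP, measured by luciferase luminescence in human lymphoblastoid cells treated for 24 hours at 37 C. AC50 values derive from Hill-equation modelling.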

[6] = Cell Viability - LYMP2-009 (AID 968);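 further: 0% = DMSO alone and the full-kill end = tetraoctylammonium bromide at 92 µM; nearly all actives have a fitted effect of over 55% in size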
[7] = Cell Viability - LYMP2-011 (AID 969);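 further: 0% = DMSO only and full inhibition = 92 µM tetraoctylammonium bromide; nearly all actives have a fitted effect of over 60% in size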
Procedure, shortened: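 Cytotoxicity qHTS with ATP content as read-out: lymphoblastoid cells (2500/well) exposed to compound for 24 h at 37 C, then luciferase luminescence measured. Concentration-response data fitted with the standard Hill equation to give AC50.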

[8] = Cell Viability - LYMP2-017 (AID 972); further: on the % scale 0 is the no-effect control and ±100 the full control effect; nearly all actives have a fitted effect of over 55% in size
Procedure, shortened: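 CellTiter-Glo luminescence (cellular ATP, 30 min RT) measured cytotoxicity after 24 hr compound treatment at 37 C. Cells were a human lymphoblastoid line, LYMP2-017, plated at 2500/well and incubated 5 hr first; concentration-response fitted with Hill equation for AC50.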

[9] = Cell Viability - LYMP2-019 (AID 973);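 further: 0% = DMSO alone and full effect = 92 µM tetraoctylammonium bromide; nearly all actives have a fitted effect of over 55% in size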
Procedure, shortened: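 AC50 values come from Hill-equation fits of luminescent intracellular ATP (CellTiter-Glo, 30 min, room temperature) following 24 h compound exposure at 37 C. Cells: LYMP2-019 lymphoblastoid line, 2500 per well, in complete culture medium.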

[10] = Cell Viability - LYMP2-021 (AID 974); further: on the % scale 0 is the no-effect control and ±100 the full control effect; nearly all actives have a fitted effect of over 55% in size
Procedure, shortened: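 AC50 values come from Hill-equation fits to CellTiter-Glo luminescence (ATP content), read after 24 hour compound exposure at 37 C of 2500 LYMP2-021 lymphoblastoid cells/well; tetraoctylammonium bromide as positive control.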

[11] = Cell Viability - LYMP2-006 (AID 978); further: on the % scale 0 is the no-effect control and ±100 the full control effect; nearly all actives have a fitted effect of over 60% in size
Procedure, shortened: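 Concentration-dependent loss of intracellular ATP in a human lymphoblastoid line after 24 hr treatment at 37 C was measured by CellTiter-Glo luminescence, with AC50 values obtained from standard Hill-equation modelling.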

[12] = Cell Viability - LYMP2-010 (AID 981)
Procedure, shortened: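 CellTiter-Glo ATP luminescence measured cytotoxicity after 24 h compound exposure at 37 C. LYMP2-010 cells were seeded at 2500/well, with tetraoctylammonium bromide as control; concentration-response curves gave AC50 values by the Hill equation.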

[13] = Cell Viability - LYMP2-014 (AID 983);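 further: plate controls were DMSO only for no effect and 92 µM tetraoctylammonium bromide for full effect; nearly all actives have a fitted effect of over 50% in size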
Procedure, shortened: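 Intracellular ATP loss, read by luciferase luminescence, measures acute cytotoxicity after 24 h compound exposure of lymphoblastoid LYMP2-014 cells (2500/well, 37 C). Concentration-response data fitted to the Hill equation for AC50.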

[14] = Cell Viability - LYMP2-020 (AID 986)
Procedure, shortened: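 Cytotoxicity in qHTS format: luminescent ATP readout from CellTiter-Glo after 24 h compound exposure at 37 C in complete medium. LYMP2-020 lymphoblastoid cells were seeded at 2500/well; concentration-response data fitted to the Hill equation for AC50.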

[15] = Cell Viability - LYMP2-022 (AID 987)
Procedure, shortened: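 Cytotoxicity read as decreased cellular ATP (CellTiter-Glo luminescence, 30 min room temperature) after 24 hours compound exposure of 2500 lymphoblastoid LYMP2-022 cells/well at 37 C. Concentration-response data fitted with standard Hill equation for AC50.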

[16] = qHTS assay for small molecule activators of the nuclear factor-kappa B (NF-kB) signaling pathway (AID 651749; active means well fitted activation curve with a large enough effect in the signal ratio; the % refers to the signal ratio; further: % of control where 0% means no effect); details: NF-kB-bla ME-180 cells, beta-lactamase FRET ratio, 16 h; hits give high values
Procedure, shortened: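 Human ME-180 cervical cells with an NF-kB-bla construct; compounds added via 23 nL pin transfer, DMSO as vehicle; incubation 16 hr. Reporter activity measured by FRET disruption.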

[17] = qHTS assay for small molecule activators of the human pregnane X receptor (PXR) signaling pathway (AID 720659; call rule not given here; further: 0% is about no effect)
[18] = Cell Viability - LYMP1-003 - Assay at 40 hr (AID 964); further: on the % scale 0 is the no-effect control and ±100 the full control effect; nearly all actives have a fitted effect of over 60% in size
Procedure, shortened: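 Viability is taken as cellular ATP, read by CellTiter-Glo luminescence after 40 h of compound exposure at 37 C. Cells: human lymphoblastoid line LYMP1-003 at 2500/well; AC50 values derived by Hill-equation fitting of concentration-response data.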

[19] = Cell Viability - LYMP2-002 (AID 977);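 further: plate controls were DMSO only for no effect and 92 µM tetraoctylammonium bromide for full effect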
Procedure, shortened: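 In this qHTS viability screen, 2500 human lymphoblastoid cells per well receive compound for 24 hr at 37 C, and luciferase-based ATP luminescence gives the viability signal. Tetraoctylammonium bromide serves as positive control.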

[20] = molecular target: Voltage-gated inwardly rectifying potassium channel KCNH2 (Homo sapiens) (UniProt Q12809); experiment: qHTS Assay for Small Molecule Inhibitors of the Human hERG Channel Activity (AID 588834);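 further: U2OS cells transduced with hERG by BacMam; top concentration of the series differs between compounds; on the % scale 0 is the no-effect control and ±100 the full control effect; lower thallium flux fluorescence means stronger hERG block; nearly all actives have a fitted effect of over 50% in size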
Chain of Voltage-gated inwardly rectifying potassium channel KCNH2 (Homo sapiens) (Q12809 whole entry, looked up): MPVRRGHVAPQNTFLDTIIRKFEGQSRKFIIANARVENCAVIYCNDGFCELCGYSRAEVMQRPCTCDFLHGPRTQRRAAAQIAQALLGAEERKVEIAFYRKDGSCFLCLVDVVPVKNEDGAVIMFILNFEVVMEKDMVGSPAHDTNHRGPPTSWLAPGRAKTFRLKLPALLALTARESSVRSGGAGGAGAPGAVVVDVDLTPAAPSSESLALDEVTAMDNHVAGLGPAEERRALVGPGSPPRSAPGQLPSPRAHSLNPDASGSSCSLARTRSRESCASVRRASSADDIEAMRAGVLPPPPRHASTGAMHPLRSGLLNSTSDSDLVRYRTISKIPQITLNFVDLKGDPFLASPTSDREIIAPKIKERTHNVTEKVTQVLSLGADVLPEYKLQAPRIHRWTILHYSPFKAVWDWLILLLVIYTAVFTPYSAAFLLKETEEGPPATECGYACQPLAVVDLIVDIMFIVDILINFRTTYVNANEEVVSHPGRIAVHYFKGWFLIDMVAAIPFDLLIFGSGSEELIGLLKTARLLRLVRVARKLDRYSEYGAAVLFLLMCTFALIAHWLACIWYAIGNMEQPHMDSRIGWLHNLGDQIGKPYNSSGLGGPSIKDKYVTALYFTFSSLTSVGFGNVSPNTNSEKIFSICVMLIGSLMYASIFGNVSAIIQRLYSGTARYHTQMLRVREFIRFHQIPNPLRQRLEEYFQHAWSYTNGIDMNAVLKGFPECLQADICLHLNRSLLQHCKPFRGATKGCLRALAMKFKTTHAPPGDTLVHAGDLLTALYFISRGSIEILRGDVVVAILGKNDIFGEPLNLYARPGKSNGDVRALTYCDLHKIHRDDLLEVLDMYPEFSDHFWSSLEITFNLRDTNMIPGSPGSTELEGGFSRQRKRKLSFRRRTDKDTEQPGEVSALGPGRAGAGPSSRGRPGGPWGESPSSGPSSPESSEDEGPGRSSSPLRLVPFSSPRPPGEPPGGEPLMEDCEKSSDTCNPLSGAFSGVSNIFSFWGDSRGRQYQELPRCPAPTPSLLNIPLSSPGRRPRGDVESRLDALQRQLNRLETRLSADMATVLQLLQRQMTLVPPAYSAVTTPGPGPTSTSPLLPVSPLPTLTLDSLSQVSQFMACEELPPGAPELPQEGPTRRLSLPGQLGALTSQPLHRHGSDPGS
Procedure, shortened: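 Cells were infected with hERG-BacMam virus for 4 hrs at room temperature, grown overnight, then seeded at 2000/well. After dye loading and roughly 10 min compound treatment, thallium influx was triggered and fluorescence recorded.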

ClC(Cl)(Cl)C(Cl)(Cl)Cl
inactive: Potency [1] | outcome [2] | caspase-3 activation [3] -0.424% | caspase-3 activation [4] -1.3% | Potency [5] | Potency [6] | Potency [7] | Potency [8] | Potency [9] | Potency [10] | Potency [11] | Potency [12] | Potency [13] | Potency [14] | Potency [15] | activation [16] 0.631% | outcome [17]

Nc1ccc(Cc2ccc(N)cc2)cc1
inactive: outcome [2] | caspase-3 activation [3] 2.26% | caspase-3 activation [4] 0.697% | Potency [18] | Potency [5] | Potency [6] | Potency [7] | Potency [9] | Potency [10] | Potency [19] | Potency [11] | Potency [12] | Potency [13] | Potency [20] | activation [16] -0.031% and 0.544% | outcome [17]

CC1CC(=O)O1 (stereo not drawn)
inactive: Potency [1] | outcome [2] | caspase-3 activation [3] -1.79% | caspase-3 activation [4] -0.671% | Potency [18] | Potency [5] | Potency [6] | Potency [7] | Potency [8] | Potency [9] | Potency [10] | Potency [19] | Potency [11] | Potency [12] | Potency [13] | Potency [15] | outcome [17]

c1ccc(OCC2CO2)cc1 (stereo not drawn)
inactive: Potency [1] | caspase-3 activation [4] 0.633% | Potency [18] | Potency [5] | Potency [7] | Potency [8] | Potency [10] | Potency [19] | Potency [11] | Potency [12] | Potency [13] | Potency [15] | Potency [20] | activation [16] 0.652% | outcome [17]

O=[N+]([O-])c1cccc2c([N+](=O)[O-])cccc12
inactive: Potency [1] | outcome [2] | caspase-3 activation [3] 0.295% | caspase-3 activation [4] -0.427% | Potency [18] | Potency [5] | Potency [6] | Potency [7] | Potency [8] | Potency [9] | Potency [10] | Potency [19] | Potency [11] | Potency [12] | Potency [13] | Potency [14] | Potency [15] | Potency [20] | activation [16] 0.0339% | outcome [17]

Nc1ccc(-c2ccc(N)c(Cl)c2)cc1Cl
inactive: Potency [1] | caspase-3 activation [4] 4.67% | Potency [5] | Potency [6] | Potency [7] | Potency [8] | Potency [10] | Potency [11] | Potency [12] | Potency [13] | Potency [14] | Potency [20]

Cc1cnc[nH]1
inactive: Potency [1] | outcome [2] | caspase-3 activation [3] 1.79% | caspase-3 activation [4] -0.172% | Potency [5] | Potency [7] | Potency [8] | Potency [9] | Potency [19] | Potency [11] | Potency [13] | Potency [14] | activation [16] -0.55% | outcome [17]

Nc1cccc(Cl)c1
inactive: Potency [1] | outcome [2] | caspase-3 activation [3] 11.8% | caspase-3 activation [4] 5.51% | Potency [18] | Potency [5] | Potency [6] | Potency [8] | Potency [9] | Potency [10] | Potency [19] | Potency [12] | Potency [13] | Potency [14] | Potency [15] | Potency [20] | activation [16] -1.07% | outcome [17]

O=C(O)C(Cl)Br (stereo not drawn)
inactive: Potency [1] | outcome [2] | caspase-3 activation [4] 0.0973% | Potency [18] | Potency [5] | Potency [6] | Potency [7] | Potency [8] | Potency [9] | Potency [10] | Potency [19] | Potency [11] | Potency [12] | Potency [13] | Potency [14] | Potency [15] | Potency [20] | activation [16] 0.434% | outcome [17]

CC(=O)[O-].CC(=O)[O-].CC(=O)[O-].[Cr+3]
inactive: Potency [1] | outcome [2] | caspase-3 activation [3] 0.251% | caspase-3 activation [4] 1.42% | Potency [18] | Potency [5] | Potency [8] | Potency [9] | Potency [10] | Potency [19] | Potency [11] | Potency [12] | Potency [13] | Potency [14] | Potency [15] | Potency [20]

C[N+](=O)[O-]
inactive: Potency [1] | outcome [2] | Potency [18] | Potency [5] | Potency [8] | Potency [9] | Potency [19] | Potency [11] | Potency [12] | Potency [13] | Potency [14] | Potency [15] | Potency [20] | activation [16] -0.658%

c1ccoc1
inactive: outcome [2] | caspase-3 activation [3] 0.558% | caspase-3 activation [4] -1.2% | Potency [5] | Potency [6] | Potency [7] | Potency [8] | Potency [9] | Potency [19] | Potency [11] | Potency [13] | Potency [14] | Potency [15] | activation [16] 0.149% | outcome [17]

Nc1ccccc1-c1ccccc1
inactive: Potency [1] | caspase-3 activation [3] 2.93% | Potency [18] | Potency [5] | Potency [6] | Potency [7] | Potency [8] | Potency [9] | Potency [10] | Potency [11] | Potency [12] | Potency [14] | Potency [20] | activation [16] -2.55% | outcome [17]
